Assay results taken from PubChem BioAssay (EPA / NIEHS).
Activity calls are given as the source filed them. The calls were made as follows: active = hit-call score of the fitted dose curve at least 0.9, where 1 is the maximum; inactive = score below 0.9.

Tests used:
Settings in all cases: mRNA level, 48 h; actives raise or lower the signal
[1] = read-out: Cytochrome P450 3A7 (Homo sapiens) (UniProt P24462); assay: LTEA_HepaRG_CYP3A7: Life Technologies and Expression Analysis (LTEA) Assay for CYP3A7 using HepaRG (AID 2283492)
In short: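 CYP3A7 transcript measured by qRT-PCR (ACTB, GAPDH, POLR2A normalization) after 48 h chemical exposure of HepaRG cells in duplicate. Eight half-log concentrations, maximum 100 uM, 0.5% DMSO vehicle; bidirectional curve fitting against DMSO baseline.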

CYP3A5 (gene 1577) = assay: LTEA_HepaRG_CYP3A5: Life Technologies and Expression Analysis (LTEA) Assay for CYP3A5 using HepaRG (AID 2283493)
In short: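 mRNA induction or loss of CYP3A5 assessed in HepaRG after 48 h dosing, 100 uM top concentration, duplicate wells; TaqMan qRT-PCR with ACTB, GAPDH, POLR2A normalization; 0.5% DMSO as negative control.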

[2] = read-out: Fatty Acid-Binding Protein 1 (FABP1), FABP1 (gene 2168); assay: LTEA_HepaRG_FABP1: Life Technologies and Expression Analysis (LTEA) Assay for Fatty Acid-Binding Protein 1 (FABP1) using HepaRG (AID 2283494)
In short: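 HepaRG, 48 h post-plating switched to serum-free induction medium, then dosed 48 h (duplicate, 8 pts, ≤100 uM, 0.5% DMSO). RNA → Fluidigm TaqMan qRT-PCR, FABP1 normed to ACTB/GAPDH/POLR2A. Bidirectional curve fit vs DMSO.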

[3] = read-out: Cytochrome P450 4A22 (Homo sapiens) (UniProt Q5TCH4); assay: LTEA_HepaRG_CYP4A22: Life Technologies and Expression Analysis (LTEA) Assay for Cytochrome P450 4A22 (CYP4A22) using HepaRG (AID 2283495)
In short: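 Gene expression measured by qRT-PCR against three housekeeping genes (ACTB, GAPDH, POLR2A), with gain or loss fitted relative to 0.5% DMSO vehicle. HepaRG cultures received 48 h chemical treatment, top concentration 100 uM, half-log steps, duplicate wells.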

[4] = read-out: Cytochrome P450 7A1 (Homo sapiens) (UniProt P22680); assay: LTEA_HepaRG_CYP7A1: Life Technologies and Expression Analysis (LTEA) Assay for Cytochrome P450 7A1 (CYP7A1) using HepaRG (AID 2283496)
In short: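 Gene expression endpoint in human HepaRG liver cells treated for 48 h with test chemicals (up to 100 uM, 0.5% DMSO). Values come from bidirectional concentration-response fitting versus DMSO.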

[5] = read-out: Glutathione S-Transferase (GSTA2), GSTA2 (gene 2939); assay: LTEA_HepaRG_GSTA2: Life Technologies and Expression Analysis (LTEA) Assay for Glutathione S-Transferase (GSTA2) using HepaRG (AID 2283497)
In short: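 HepaRG, 48 h dosing, 8-pt half-log CRC from 100 uM, 0.5% DMSO vehicle, n=2; RNA → Fluidigm TaqMan qRT-PCR; GSTA2 vs ACTB/GAPDH/POLR2A; gain/loss fit vs DMSO.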

[6] = read-out: Glutamate-cysteine ligase catalytic (GCLC), GCLC (gene 2729); assay: LTEA_HepaRG_GCLC: Life Technologies and Expression Analysis (LTEA) Assay for Glutamate-cysteine ligase catalytic (GCLC) using HepaRG (AID 2283498)
In short: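 Read-out is GCLC transcript level by Fluidigm-based TaqMan qRT-PCR, normalized to three housekeeping genes and fitted in both directions relative to 0.5% DMSO. Human HepaRG cells received chemicals for 48 h, up to 100 uM.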

[7] = read-out: Glutamate-cysteine ligase regulatory (GCLM), GCLM (gene 2730); assay: LTEA_HepaRG_GCLM: Life Technologies and Expression Analysis (LTEA) Assay for Glutamate-cysteine ligase regulatory (GCLM) using HepaRG (AID 2283500)
In short: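 Human liver HepaRG cultures receive test chemicals for 48 hours at up to 100 uM in 0.5% DMSO. GCLM expression is measured by qRT-PCR and analysed for increases or decreases against vehicle.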

[8] = read-out: Glutathione S-transferase M3 (GSTM3), GSTM3 (gene 2947); assay: LTEA_HepaRG_GSTM3: Life Technologies and Expression Analysis (LTEA) Assay for Glutathione S-transferase M3 (GSTM3) using HepaRG (AID 2283501)
In short: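 GSTM3 transcript levels came from Fluidigm TaqMan qRT-PCR normalized to three housekeeping genes, fitted in both directions against DMSO. HepaRG cultures received chemicals for 48 h in serum-free induction medium (0.5% DMSO), 8 half-log concentrations up to 100 uM, duplicate.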

[9] = read-out: growth arrest and DNA damage 45 (GADD45G), GADD45G (gene 10912); assay: LTEA_HepaRG_GADD45G: Life Technologies and Expression Analysis (LTEA) Assay for growth arrest and DNA damage 45 (GADD45G) using HepaRG (AID 2283499)
In short: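 GADD45G transcript level by qRT-PCR (housekeeping-normalized: ACTB, GAPDH, POLR2A) after 48 h chemical treatment of a single HepaRG lot in serum-free induction medium; eight-point half-log series up to 100 uM in 0.5% DMSO, duplicates, up- or down-regulation scored.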

Measured: AC50

Sequence of Cytochrome P450 3A7 (Homo sapiens) (P24462 whole entry, looked up): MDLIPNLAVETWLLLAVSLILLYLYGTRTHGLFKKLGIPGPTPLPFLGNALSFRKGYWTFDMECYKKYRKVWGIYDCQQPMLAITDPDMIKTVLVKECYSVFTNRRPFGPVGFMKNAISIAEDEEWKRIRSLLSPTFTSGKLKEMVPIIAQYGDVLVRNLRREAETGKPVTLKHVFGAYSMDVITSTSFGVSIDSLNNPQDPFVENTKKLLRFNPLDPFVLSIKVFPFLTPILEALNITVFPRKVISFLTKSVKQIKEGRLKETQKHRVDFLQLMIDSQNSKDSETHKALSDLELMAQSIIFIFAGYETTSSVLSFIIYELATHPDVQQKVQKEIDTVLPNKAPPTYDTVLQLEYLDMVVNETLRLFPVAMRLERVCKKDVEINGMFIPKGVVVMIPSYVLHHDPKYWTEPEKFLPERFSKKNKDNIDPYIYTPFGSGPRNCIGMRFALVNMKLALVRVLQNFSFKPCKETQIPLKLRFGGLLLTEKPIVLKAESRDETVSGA

CCCCCCCC[Si](OCC)(OCC)OCC
inactive: [1] | CYP3A5 (gene 1577) | [2] | [3] | [4] | [5] | [6] | [7] | [8]

Cc1cccc2ccccc12
inactive: [1] | CYP3A5 (gene 1577) | [2] | [3] | [4] | [5] | [6] | [8]

CCCCCCCCCCCO
inactive: [1] | CYP3A5 (gene 1577) | [2] | [3] | [4] | [5] | [6] | [9] | [8]

CCCCCCCCCCCCO
inactive: [1] | CYP3A5 (gene 1577) | [2] | [3] | [5] | [6] | [7] | [8]

CN1C(=O)CC[C@H]1c1cccnc1
inactive: [1] | CYP3A5 (gene 1577) | [2] | [3] | [4] | [5] | [6] | [9] | [7] | [8]

O=c1ccc2ccccc2o1
inactive: [1] | CYP3A5 (gene 1577) | [3] | [4] | [5] | [6] | [8]
active: [2] 36.8 µM

CC(C)(C)c1csc(-c2cc3cc(OCc4ccccc4CC(=O)O)ccc3o2)n1
active: CYP3A5 (gene 1577) 81.3 µM | [2] 32.6 µM | [3] 23.3 µM | [4] 22.5 µM | [5] 31.9 µM | [6] 77.2 µM | [9] 12.1 µM | [8] 37.7 µM
inactive: [1]

O=C1c2ccccc2C(=O)N1CCc1noc(-c2ccc(CN3CCCCCC3)s2)n1
inactive: [1] | CYP3A5 (gene 1577) | [2] | [3] | [4] | [5] | [6] | [7] | [8]

CC(C)(C)c1cc(/C=C2\SC(N)=NC2=O)cc(C(C)(C)C)c1O
active: [1] 27.6 µM | CYP3A5 (gene 1577) 93.5 µM | [2] 14.8 µM | [4] 25.2 µM | [5] 91.4 µM | [6] 14.5 µM | [9] 21.5 µM
inactive: [7] | [8]

COCC(C)OCC(C)OCC(C)O (stereo unspecified)
inactive: [1] | CYP3A5 (gene 1577) | [2] | [3] | [4] | [5] | [6] | [9] | [8]

CN(C[C@@H](CC[N+]12CCC(C3CCCCC3)(CC1)CC2)c1ccc(Cl)c(Cl)c1)C(=O)c1cc(C(F)(F)F)cc(C(F)(F)F)c1
active: [1] 28.6 µM | CYP3A5 (gene 1577) 68.8 µM | [2] 12.5 µM | [4] 23.4 µM | [5] 34.2 µM | [6] 60.9 µM | [7] 91.2 µM | [8] 15.8 µM
inactive: [9]

CCCCOC(=O)c1ccc(O)cc1
inactive: [1] | CYP3A5 (gene 1577) | [2] | [4] | [5] | [6] | [9] | [7] | [8]

CC(C)(O)c1ccc(CNC(=O)c2cccnc2Oc2ccc3nonc3c2)cc1
inactive: CYP3A5 (gene 1577) | [2] | [3] | [4] | [5] | [6] | [8]
active: [1] 6.62 µM

O=C=NCCCCCCN=C=O
inactive: [1] | CYP3A5 (gene 1577) | [2] | [3] | [4] | [5] | [6] | [9] | [7] | [8]

CC[C@@H]1C[C@H](N(Cc2cc(C(F)(F)F)cc(C(F)(F)F)c2)C(C)=O)c2cc(C(F)(F)F)ccc2N1C(=O)OC(C)C
active: [1] 0.435 µM | [2] 4.3 µM | [3] 9.62 µM
inactive: CYP3A5 (gene 1577) | [4] | [5] | [6] | [8]

NCc1cccc(C2CCN(C(=O)c3ccc(C#Cc4ccccc4F)o3)CC2)c1
active: [1] 77.7 µM | CYP3A5 (gene 1577) 81.1 µM | [4] 86.3 µM | [5] 78.9 µM
inactive: [2] | [6] | [9] | [7] | [8]

CCCCCCCCOC(=O)c1cc(O)c(O)c(O)c1
inactive: [1] | CYP3A5 (gene 1577) | [2] | [3] | [4] | [5] | [6] | [9] | [8]

CC[C@H](NC(=O)c1cc(F)ccc1NS(=O)(=O)c1cccc2cccnc12)c1ccccc1
active: [2] 32.3 µM | [3] 22.8 µM | [4] 33.8 µM | [5] 80 µM | [6] 47.8 µM
inactive: [1] | CYP3A5 (gene 1577) | [9] | [8]

CC1(C)NC(=O)N(c2ccc([N+](=O)[O-])c(C(F)(F)F)c2)C1=O
active: CYP3A5 (gene 1577) 32.3 µM | [2] 66.7 µM | [3] 67.4 µM | [4] 90.1 µM | [5] 78.4 µM | [6] 83.4 µM
inactive: [1] | [8]

Cc1ncc(CO)c(CO)c1O
inactive: [1] | CYP3A5 (gene 1577) | [2] | [3] | [4] | [5] | [6] | [8]

CCN(CC)C(=O)c1cc(S(=O)(=O)Cc2ccccc2)c(N2CCC(c3ccccc3)CC2)cc1N(CC)CCN(C)C
inactive: [2] | [3] | [4] | [7] | [8]
active: [1] 1.9 µM | CYP3A5 (gene 1577) 32.2 µM | [5] 4.51 µM | [6] 30.7 µM | [9] 20.5 µM

CC(O)CC(C)(C)O (stereo unspecified)
inactive: [1] | CYP3A5 (gene 1577) | [2] | [4] | [5] | [6] | [9] | [7] | [8]

CCCCCc1ccc(N)cc1
inactive: [1] | CYP3A5 (gene 1577) | [2] | [3] | [4] | [5] | [6] | [7] | [8]

O=C1O[C@H]([C@@H](O)CO)C(O)=C1O
inactive: [1] | CYP3A5 (gene 1577) | [2] | [3] | [4] | [5] | [6] | [9] | [7] | [8]

CCCCCCCCCCCC[N+](C)(C)C
active: CYP3A5 (gene 1577) 86.6 µM | [2] 93.9 µM | [4] 85.8 µM | [5] 93.7 µM | [7] 84.1 µM | [8] 93.9 µM
inactive: [1] | [3] | [6]

O=c1[nH]sc2ccccc12
inactive: [1] | CYP3A5 (gene 1577) | [2] | [3] | [4] | [5] | [6] | [7] | [8]

CN(C)C(=O)C1(N2CCCCC2)CCN(CC[C@@]2(c3ccc(Cl)c(Cl)c3)CN(C(=O)c3ccccc3)CCO2)CC1
active: [1] 24.7 µM | [2] 17 µM | [4] 25.2 µM | [5] 22 µM | [6] 88.3 µM | [9] 37.8 µM | [8] 27.3 µM
inactive: CYP3A5 (gene 1577) | [3]

CC/C(=C(/CC)c1ccc(O)cc1)c1ccc(O)cc1
active: CYP3A5 (gene 1577) 50 µM | [2] 94.1 µM | [4] 84.8 µM | [6] 78.7 µM | [9] 71.7 µM
inactive: [1] | [3] | [5] | [7] | [8]

Clc1ccccc1C(c1ccccc1)(c1ccccc1)n1ccnc1
inactive: [1] | CYP3A5 (gene 1577) | [8]
active: [2] 18.1 µM | [3] 15.7 µM | [4] 28.5 µM | [5] 50 µM | [6] 63 µM | [7] 24.2 µM

O=C(O)Cc1cc(I)c(Oc2ccc(O)c(I)c2)c(I)c1
inactive: [6] | [8]
active: [1] 0.0294 µM | CYP3A5 (gene 1577) 0.0881 µM | [2] 89.8 µM | [3] 0.063 µM | [4] 56.8 µM | [5] 84.7 µM | [9] 70.3 µM | [7] 79 µM

CC(C)(c1cc(Br)c(O)c(Br)c1)c1cc(Br)c(O)c(Br)c1
inactive: CYP3A5 (gene 1577) | [2] | [4] | [9] | [8]
active: [1] 9.73 µM | [5] 72.4 µM | [6] 78 µM

COc1cccc([C@H](O)C2CCN(CCc3ccc(F)cc3)CC2)c1OC
active: [9] 69.1 µM | [8] 72.9 µM
inactive: [1] | CYP3A5 (gene 1577) | [2] | [3] | [4] | [5] | [6] | [7]

CCCCOC(=O)CC(CC(=O)OCCCC)(OC(C)=O)C(=O)OCCCC
inactive: [1] | CYP3A5 (gene 1577) | [2] | [3] | [4] | [5] | [6] | [9] | [8]

CCN(Cc1cccc(S(=O)(=O)O)c1)c1ccc(C(=C2C=CC(=[N+](CC)Cc3cccc(S(=O)(=O)O)c3)C=C2)c2ccccc2S(=O)(=O)[O-])cc1
inactive: [1] | CYP3A5 (gene 1577) | [2] | [3] | [4] | [5] | [6] | [9] | [7] | [8]
